An excerpt weighted towards active compounds, which were near 5.4% of everything screened.
APOBEC3G inh: blocks human APOBEC3G single-stranded DNA deamination | actives 0.28% (n = 330,000) | recombinant A3G, ssDNA deamination FAM/TAMRA fluorescence | inhibition, % at 20 µM;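 active = inhibition of at least 40% at 20 µM, with no more than 30% in the related APOBEC3A deaminase screen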;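 also: plate controls were DMSO wells with A3G for no effect and wells lacking A3G enzyme for full effect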
PHOSPHO1 block: blocks human PHOSPHO1 phosphatase activity. recombinant PHOSPHO1, absorbance phosphatase assay. inhibition, % at 13.3 µM. actives 1.1% (n = 290,000). AID 1565; in the data active = inhibition above about 60%
Target sequence (Q8TCT1 whole entry, looked up): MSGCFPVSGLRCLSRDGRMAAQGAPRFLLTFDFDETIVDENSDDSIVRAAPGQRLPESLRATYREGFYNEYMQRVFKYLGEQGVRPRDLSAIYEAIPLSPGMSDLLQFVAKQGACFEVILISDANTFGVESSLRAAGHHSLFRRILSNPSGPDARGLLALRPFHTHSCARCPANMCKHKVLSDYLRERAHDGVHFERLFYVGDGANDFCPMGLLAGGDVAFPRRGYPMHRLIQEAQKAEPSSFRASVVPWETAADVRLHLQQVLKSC
ALR H2O2 inh: inhibitors of human sulfhydryl oxidase ALR; inhibition, % (test concentration not listed); P55789; AID 485317; purified ALR, DTT oxidation, H2O2 HRP-luminol luminescence; actives 3.8% (n = 290,000);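 active = mean replicate inhibition above about 79%, with every replicate also reaching it, limit read from the data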
aDG glyco act: alpha-DG glycosylation activation | Pro5-aDG cells, alpha-DG glycosylation AlphaScreen (IIH6); 0% Pro5, 100% B10-LARGE cell signal | activation, % at 10 µM | actives 0.22% (n = 360,000) | AID 624168;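 active = activation of at least 8% versus controls, or a plate z-score of at least 8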;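 also: Pro5 are CHO cells carrying HIG-tagged alpha-DG that lacks glycosylation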
APOBEC3A inh: blocks human APOBEC3A ssDNA deamination; actives 0.41% (n = 330,000); P31941; recombinant A3A, FAM/TAMRA ssDNA deamination fluorescence; AID 493011; inhibition, % at 20 µM;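 active = at least 40% inhibition at 20 µM here, with at most 30% in a related deaminase screen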;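 also: plate controls were A3A with DMSO for no effect and wells lacking A3A enzyme for full effect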
rCAG RNA binder: r(CAG) repeat RNA binding; TO-PRO-1 dye displacement fluorescence; inhibition, % at 3 µM; actives 1.3% (n = 370,000); AID 651821;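 active = inhibition above the plate cutoff, the mean of all test compounds on that plate plus 3 SD, cut at about 35% in these data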;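 also: 0% = DMSO alone and 100% = 100 µM mitoxantrone as full dye displacement; higher means more dye released from RNA so lower well fluorescence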
* = called active by the depositor; ? = inconclusive; / = no result shown.

SMILES	APOBEC3G inh	PHOSPHO1 block	ALR H2O2 inh	aDG glyco act	APOBEC3A inh	rCAG RNA binder
COC(=O)COC(=O)c1ccc(-n2nnnc2SC)cc1	-6	-16	-14	0	-2	-4
O=C(CN1CC[n+]2c(-c3ccccc3)csc21)c1ccc(Br)cc1	4	2	98*	0	8	7
Cc1ccc(-c2nc3ncccn3c2Nc2ccc3c(c2)OCCO3)cc1	-7	14	96*	0	-8	3
c1ccc2c(c1)OCc1nccn1-2	/	/	/	/	/	2
CCN(CC)c1ccc(/C=N/Nc2ccccc2)c(O)c1	-5	91*	?	0	0	/
Oc1ccc(Br)cc1CNc1cnc2ccccc2c1	-5	34	55	0	-7	11
Cc1ccc(NC(=O)CSc2nc(NS(=O)(=O)c3ccc(C)cc3)cc(=O)[nH]2)cc1	-1	17	98*	0	8	12
CCCCCCN1C=CC=C/C1=C/C=C(C#N)C#N	-4	-3	87*	0	-3	-3
CC1=C/C(=N\OS(=O)(=O)c2ccccc2)C(C)=CC1=O	-1	30	99*	-1	-2	/
CCn1ccnc1CN(C)Cc1nc(-c2ccc(C(=O)OC)cc2)no1	5	60*	2	0	11	-7
Cc1ccc(S(=O)(=O)Nc2cc(=O)[nH]c(SCC(=O)Nc3cccc(C(F)(F)F)c3)n2)cc1	-13	27	/	0	-4	1
COc1ccc2cc(C(=O)CS(=O)(=O)c3ccc(Cl)cc3)c(=O)oc2c1	/	/	/	/	/	8
C#CCN(C[C@H]1[C@H](OC(=O)NCc2ccccc2F)[C@H](OC(=O)NCc2ccccc2F)C[C@@H](C(=O)OC)[C@H]1C(=O)OC)S(=O)(=O)c1ccc(C)cc1	/	/	/	0	/	11
CCN(CC(=O)Nc1cccc(F)c1)CC(=O)Nc1ccc2c(c1)OCCO2	/	/	/	1	/	0
CCCC(=O)Nc1ccc(S(=O)(=O)Nc2nccs2)cc1	1	/	-2	0	1	1
O=C(Cc1ccc(NC(=O)C2CCCN(C(=O)C3CCC3)C2)cc1)Nc1cccc(C(=O)N2CCCC2)c1 (configuration not stated)	/	/	/	0	/	1
Cc1nc2ccc(S(=O)(=O)NCC(=O)NCc3ccc(F)cc3)cc2s1	/	/	/	/	/	6
COc1ccc(CC(N)c2csc(Nc3nncc4ccccc34)n2)cc1 (configuration not stated)	/	/	/	0	/	16
COc1ccc(NC(=O)NC2CCN(S(=O)(=O)c3ccc(F)cc3)CC2)cc1OC	/	/	/	/	/	1
O=C(CSc1nc(=O)n(CCN2CCOCC2)c2c1CCCC2)Nc1cccc([N+](=O)[O-])c1	0	/	-8	0	0	0
O=C1NC(=Nc2ccccc2)SC1(CO)CO	-8	8	0	0	-2	5
CCn1c(COc2ccccc2)nnc1SCC(=O)c1cccc([N+](=O)[O-])c1	-7	-57	0	0	-6	7
CCOc1ccc(CCNC(=O)CS(=O)Cc2nc(-c3ccccc3Cl)oc2C)cc1OCC (configuration not stated)	-4	10	99*	0	-3	-4
O=C(NCCO)Nc1ccc(Cl)cc1	-6	69*	-2	0	-2	-1
CCCCN(C)C(=O)c1ccc2c(c1)NC(=O)C(C)(C)O2	/	/	/	/	/	-1
COCCCn1cnn2c(=O)c3ccccc3nc2c1=O	/	/	/	/	/	2
CCCCC(=O)OCC(=O)Nc1ccc(SC(F)F)cc1	-8	25	98*	0	-1	-5
Cc1ccccc1C(=O)Nc1nnc([C@@H]2C[C@H](O)[C@@H](CO)O2)s1	/	/	/	1	/	3
COc1cc2c(cc1O)CC[C@@H]1[C@@H]2CC[C@]2(C)[C@@H](O)CC[C@@H]12	-8	40	99*	0	7	/
COc1ccc(S(=O)(=O)Cc2ccc(C(=O)N3CCN(Cc4ccccc4)CC3)o2)cc1	-3	-11	?	0	-4	2
